IL1B NFkB pot: enhancers of NFkB p65 translocation in HUVEC – imaging, IL-1B stimulus, high-content imaging, primary screen. HUVEC IL-1B NFkB p65 nuclear translocation imaging. AID 819, 2007. activation, % at 2 µM. hit rate 0.3% among 94,000;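 active = activation above 40%, about the mean plus 3 SD, also judged a hit on visual image review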;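 also: percent activation is computed from the nuclear over cytoplasmic p65 intensity ratio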
HUVEC tox TNFa: cytotoxicity in TNFa-stimulated HUVEC, primary screen, cytotoxicity control for VCAM1 expression modulator project, imaging, Hoechst nuclei count | HUVEC TNFalpha-stimulated, Hoechst cell count | cell count reduction, % at 2 µM | hit rate 0.17% among 93,000 | AID 848, 2007;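 active = cell count reduction exceeding the screen mean by over 5 SD, scaled to untreated wells per plate, cut at about 78% in these data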;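 also: cells counted after 24 h of TNF alpha exposure following the 1 h pretreatment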
NFkB transloc inh: inhibitors of IL-1B driven NFkB p65 nuclear import, primary screen, imaging, HUVEC, IL-1B stimulus, high-content imaging. HUVEC IL-1B NFkB p65 nuclear translocation imaging. hit rate 0.43% among 94,000. inhibition, % at 2 µM. AID 796, 2007;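 active = inhibition above about 30% together with a positive call from visual inspection of the well image, limit read from the data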;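 also: nuclear over cytoplasmic p65 intensity ratio measured by imaging; 0% = IL-1B stimulated DMSO wells and 100% = unstimulated DMSO wells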
E-sel TNF inh: E-selectin induction blockers in HUVEC – imaging, immunofluorescence, high content, primary screen. HUVEC TNFa-induced E-selectin immunofluorescence. inhibition, % at 2 µM. hit rate 0.71% among 120,000. AID 1246, 2008;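 active = inhibition above the batch mean plus 3 SD, and confirmed as a hit on visual image review, cut at about 43% in these data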;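 also: 0% = TNF-stimulated DMSO wells and 100% = unstimulated control wells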
IL1B cytotox: cytotoxicity in IL-1B stimulated HUVEC, primary screen, cytotoxicity control for IL-1B NFkB translocation project, imaging, Hoechst nuclear count, IL-1B stimulus; HUVEC cell count loss; cell count reduction, % at 2 µM; hit rate 0.41% among 94,000;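 active = cell count reduction more than 3 SD above the screen-wide mean, cut at about 70% in these data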;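 also: normalized per plate to untreated control cells as the no-loss baseline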
VCAM1 TNFa inh: inhibitors of TNFa-induced VCAM1 expression, primary screen, imaging, HUVEC, TNFa stimulus, immunofluorescence. HUVEC TNFa-induced VCAM-1 immunofluorescence, high-content imaging. inhibition, % at 2 µM. hit rate 0.48% among 95,000. AID 802, 2007;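 active = inhibition above the batch mean plus 3 SD, with images confirmed as a hit by eye, cut at about 37% in these data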;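 also: 0% = TNF-stimulated DMSO wells and 100% = unstimulated control wells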
Active calls of the source: *; . = no result given. An excerpt weighted towards active compounds, which were near 1.7% of everything screened.

SMILES | IL1B NFkB pot | HUVEC tox TNFa | NFkB transloc inh | E-sel TNF inh | IL1B cytotox | VCAM1 TNFa inh
Cc1cc(C(=O)N(C)Cc2ccc(Br)cc2)no1 | . | . | . | -2 | . | .
CN1CCN(C(=O)CCc2nc3ccccc3c(=O)[nH]2)CC1 | -4 | -11 | 4 | 12 | 4 | -15
COc1ccc(-n2nnnc2SCC(=O)NCCc2ccccc2)cc1OC | . | . | . | 18 | . | .
O=C1c2ccccc2C(Nc2ccc(S(=O)(=O)N3CCCCCC3)cc2)N1Cc1ccco1 (stereo not drawn) | 8 | -8 | -8 | 66* | -11 | 4
NCCCCCc1nnc(SCc2ccc(Cl)c(Cl)c2)o1 | 16 | -19 | -16 | -18 | 1 | 11
O=[N+]([O-])c1cnccc1Nc1ccc(F)cc1 | -9 | 94* | 9 | 7 | -47 | 53*
COc1ccccc1C(O)(C(=O)NN(C)c1ccccc1)c1ccccc1OC | . | . | . | 13 | . | .
Cc1noc(C)c1S(=O)(=O)Nc1ccc(C(=O)NC2CCCCC2C)cc1 (stereo not drawn) | 13 | -11 | -13 | 75* | -7 | 1
COc1ccc(CN2CCNC(=O)C2CC(=O)NCCSc2nccn2C)cc1OC (stereo not drawn) | . | . | . | 4 | . | .
CN(C)CCNc1c2c(c(C#N)c3nc4ccccc4n13)CCCC2 | 1 | -34 | -2 | 9 | 15 | 10
COc1ccc(CCNC(=O)C(=O)NCc2ccccn2)cc1 | . | . | . | -15 | . | .
O=C(c1cccc(F)c1)N1CCN(c2cc(N3CCCCC3)c(F)cc2[N+](=O)[O-])CC1 | -13 | 15 | 13 | 51* | -26 | -5
CCC(C)(C)NC(=O)C(c1ccncc1)N(Cc1ccc(C)cc1)C(=O)c1csnn1 (stereo not drawn) | 12 | -12 | -12 | -9 | 90* | 13
CC[n+]1c(/C=C/C=C/N(C(C)=O)c2ccccc2)sc2ccccc21 | -57 | 6 | 57* | . | 3 | -37
COc1ccc(OC)c(-c2cc(C(=O)Nc3c(C)nn(Cc4ccc(Cl)cc4)c3C)no2)c1 | -7 | 7 | 7 | . | -2 | -11
Fc1ccc2[nH]c3c(N4CCN(c5ccccc5)CC4)ncnc3c2c1 | . | . | . | -13 | . | .
Cc1cc(C)cc(OCCCC(=O)O)c1 | -6 | -19 | 6 | 9 | 1 | 7
COc1ccc(C(CC(=O)NCc2ccccc2)Sc2n[nH]c(-c3ccccc3)n2)cc1 (stereo not drawn) | . | . | . | 92* | . | .
Cc1ccc(CNC(=O)CCc2nc3ccccc3c(=O)[nH]2)cc1 | . | . | . | 62* | . | .
Cc1ccc(S(=O)(=O)Cn2nnnc2C(C(C)C)N2CCN(C(=O)c3ccco3)CC2)cc1 (stereo not drawn) | 44* | 2 | -44 | -18 | -11 | -8
O=C(OCn1ncc(Cl)c(Cl)c1=O)c1ccc(F)cc1 | -93 | 4 | 93* | 100* | 29 | 11
CCOC(=O)Cc1csc(SCC(=O)c2c(N)n(CC(C)C)c(=O)n(C)c2=O)n1 | -19 | -28 | 19 | 18 | -10 | -2
Cc1ccc(C)c(N(CC(=O)NC2CCCC2)C(=O)c2cc3cc4cc(C)ccc4nc3s2)c1 | 0 | 84* | 0 | . | 16 | 48
NC(=S)N/N=C/c1ccc(-c2ccc(Cl)c(Cl)c2)o1 | 23 | 8 | -23 | -1 | 36 | 68*
Cc1cc(NC(=O)NC(=O)c2cccc(OC(F)(F)C(F)F)c2)n[nH]1 | 2 | 12 | -2 | -14 | -29 | 91*
Cc1nn(C)c(C)c1S(=O)(=O)N1CCC(C(=O)NCC2COc3ccccc3O2)CC1 (stereo not drawn) | 42* | -13 | -42 | 4 | -6 | 12
O=C(NCCC1=CCCCC1)C(c1ccccc1)c1ccccc1 | 8 | . | 0 | 31 | 22 | -2
CCCCOc1ccc(C(=O)O)cc1 | 1 | -15 | -1 | -14 | -3 | -14
CN1Cc2cc(C(=O)c3cc(Cl)cc(CSc4ncccn4)c3O)cnc2NC1=O | -17 | 66 | 17 | -1 | 24 | 96*
CCN(C(=O)CSc1nnc(-c2ccncc2)n1Cc1ccccc1)C1CCS(=O)(=O)C1 (stereo not drawn) | . | . | . | -5 | . | .

Screens as filed in PubChem.
